# Values joined by “and” are separate entries in the source; they are usually repeats but may differ in a detail not shown here. Identical values can stand only once. Inconclusive results are not listed. Entries that show only a call come without a potency. Active and inactive are the calls of the source. Unless noted, calls come from the whole dose curve; as a rule, active = well fitted curve in the direction sought with a large enough effect; inconclusive = small, poorly fitted or top-dose-only effect, or another doubt; inactive = no such curve, though single readings can be large; an effect the other way counts as inactive or inconclusive.
# Columns and labels:
# [1] = biological target: Calcium and integrin-binding protein 1 (Homo sapiens) (UniProt Q99828); experiment: Primary qHTS for Identification of Calcium Integrin Binding Protein 1 (CIB1) Competitor (AID 1508620);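 note: GST tagged CIB1 binding a fluorescein labelled alphaIIb integrin peptide tracer; top concentration of the series differs between compounds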
# Method in brief: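 CIB1-GST (1 uM final) and compound incubated 15 min at room temperature before adding FITC-alphaIIb peptide tracer (100 nM final). Competition for binding read by fluorescence polarization (ex 480, em 540) after another 15 min at room temperature.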
# [2] = Primary qHTS for small molecule stabilizers of the endoplasmic reticulum resident proteome: Secreted ER Calcium Modulated Protein (SERCaMP) assay (AID 1508630)
# Method in brief: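 The SH-SY5Y reporter protocol was run at 3 concentrations up to 38.3 uM (primary) or 11 concentrations (follow-up): 16 h compound, 100 nM thapsigargin for 4 h, then extracellular luciferase luminescence.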
# [3] = Primary qHTS for inhibitors of nuclear receptor binding SET domain protein 2 (NSD2) in an isogenic RCH-ACV NSD2 p.E1099K mutant (9B) (AID 1645876); note: nearly all actives have a fitted effect of over 70% in size; note: potency is the fitted concentration of half-maximal effect
# [4] = biological target: Cytochrome P450 2D6 (Homo sapiens) (UniProt P10635); experiment: Cytochrome P450 family 2 subfamily D member 6 (CYP2D6) small molecule antagonists: luciferase biochemical (cell-free) qHTS assay (AID 1645840; active = well fitted curve in the direction sought with a large enough effect in the repeat runs; an effect the other way counts as inactive or inconclusive; note: nearly all actives have a fitted effect of over 55% in size; note: potency is the fitted concentration of half-maximal effect)
# Method in brief: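 P450-Glo CYP2D6 system: proluciferin substrate converted by enzyme to luciferin, read by luminescence proportional to activity. Enzyme-substrate mix with compound 10 min at room temperature, then NADPH regeneration 1 h before detection reagent.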
# [5] = biological target: Cytochrome P450 2C9 (Homo sapiens) (UniProt P11712); experiment: Cytochrome P450 family 2 subfamily C member 9 (CYP2C9) small molecule antagonists: luciferase biochemical (cell-free) qHTS assay (AID 1645842; active = well fitted curve in the direction sought with a large enough effect in the repeat runs; an effect the other way counts as inactive or inconclusive; note: nearly all actives have a fitted effect of over 55% in size; note: potency is the fitted concentration of half-maximal effect)
# Method in brief: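 P450-Glo CYP2C9 system: proluciferin substrate with enzyme in mix containing 0.4% BSA, 10 min at room temperature, then NADPH regeneration solution added and incubated 1 h at 37C. Detection reagent stopped reaction; luminescence read after 20 min as RLU.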
# [6] = biological target: N-terminal Xaa-Pro-Lys N-methyltransferase 1 (Homo sapiens) (UniProt Q9BV86); experiment: Confirmatory qHTS for Inhibitors of N-terminal methyltransferase 1 (NTMT1): MTaseGlo Assay (AID 1645874);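 note: luminescence from SAH made as NTMT1 methylates SPKRIA peptide using SAM; series mostly up to about 100 µM; nearly all actives have a fitted effect of over 65% in size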
# Method in brief: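 Enzyme mix (125 nM NTMT1, 100 uM SAM) + compound, 15 min RT; + 1 uM SPKRIA, 30 min RT, dark; MTase-Glo reagent 30 min, detection solution 30 min; luminescence. % inhibition vs no-enzyme/DMSO controls, 4-parameter Hill fit.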
# Sequence of Calcium and integrin-binding protein 1 (Homo sapiens) (Q99828 whole entry, looked up): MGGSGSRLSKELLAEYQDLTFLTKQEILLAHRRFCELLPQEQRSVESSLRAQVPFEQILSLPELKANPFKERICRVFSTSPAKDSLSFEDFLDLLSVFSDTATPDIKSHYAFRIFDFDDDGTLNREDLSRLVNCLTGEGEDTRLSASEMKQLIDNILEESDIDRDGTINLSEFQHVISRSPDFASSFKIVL
# Sequence of Cytochrome P450 2C9 (Homo sapiens) (P11712 whole entry, looked up): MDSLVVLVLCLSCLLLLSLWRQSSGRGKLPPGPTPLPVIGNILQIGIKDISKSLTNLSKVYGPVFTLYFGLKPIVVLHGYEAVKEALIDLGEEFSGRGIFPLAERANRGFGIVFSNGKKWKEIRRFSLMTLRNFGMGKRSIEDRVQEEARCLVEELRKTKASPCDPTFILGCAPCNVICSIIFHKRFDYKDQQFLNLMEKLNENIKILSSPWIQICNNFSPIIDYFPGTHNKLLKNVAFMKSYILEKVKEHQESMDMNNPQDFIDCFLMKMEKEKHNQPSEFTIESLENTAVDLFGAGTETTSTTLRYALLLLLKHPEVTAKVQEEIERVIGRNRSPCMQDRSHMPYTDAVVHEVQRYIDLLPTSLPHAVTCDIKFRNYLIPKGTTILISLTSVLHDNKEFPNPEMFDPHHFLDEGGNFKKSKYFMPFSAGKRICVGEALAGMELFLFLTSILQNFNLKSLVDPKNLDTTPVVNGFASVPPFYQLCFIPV
# Sequence of Cytochrome P450 2D6 (Homo sapiens) (P10635 whole entry, looked up): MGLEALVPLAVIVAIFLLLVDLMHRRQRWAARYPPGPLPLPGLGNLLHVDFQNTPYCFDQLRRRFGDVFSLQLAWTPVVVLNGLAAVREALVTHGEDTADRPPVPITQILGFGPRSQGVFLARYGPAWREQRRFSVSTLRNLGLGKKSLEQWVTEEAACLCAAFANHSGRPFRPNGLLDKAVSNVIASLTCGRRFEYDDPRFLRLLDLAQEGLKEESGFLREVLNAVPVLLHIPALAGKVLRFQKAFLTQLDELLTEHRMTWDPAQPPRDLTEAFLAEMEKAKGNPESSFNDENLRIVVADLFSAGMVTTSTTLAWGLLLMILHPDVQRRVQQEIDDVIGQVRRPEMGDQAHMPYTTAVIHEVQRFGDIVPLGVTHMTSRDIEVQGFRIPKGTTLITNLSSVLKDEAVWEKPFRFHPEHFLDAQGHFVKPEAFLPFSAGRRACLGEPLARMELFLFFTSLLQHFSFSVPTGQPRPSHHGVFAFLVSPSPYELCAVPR
# Sequence of N-terminal Xaa-Pro-Lys N-methyltransferase 1 (Homo sapiens) (Q9BV86 whole entry, looked up): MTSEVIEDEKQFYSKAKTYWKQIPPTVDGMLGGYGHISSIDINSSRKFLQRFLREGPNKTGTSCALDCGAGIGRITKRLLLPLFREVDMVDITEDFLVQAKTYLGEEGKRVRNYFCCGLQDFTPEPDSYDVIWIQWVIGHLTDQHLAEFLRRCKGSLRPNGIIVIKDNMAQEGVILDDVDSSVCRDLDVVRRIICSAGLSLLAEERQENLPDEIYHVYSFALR
smiles,measurement,setting,value
C[C@]1(CO)CN(c2cc(C(=O)Nc3ccc4c(c3)-c3c(c(C(N)=O)nn3-c3ccc(F)cc3)CC4)c(Cl)cn2)C[C@@]1(C)CO,outcome,[1],inactive
same,Potency,[2],inactive
same,Potency,[3],3.25 µM (active)
Nc1ccc(C(=O)c2cc3c(ccc4ccccc43)[nH]2)cc1,outcome,[1],inactive
same,Potency,[2],inactive
same,Potency,[3],2.41 µM (active)
Cc1c(CN2CCN(S(C)(=O)=O)CC2)sc2c(N3CCOCC3)nc(-c3cnc(N)nc3)nc12,outcome,[1],inactive
same,Potency,[2],inactive
same,Potency,[4],inactive
same,Potency,[5],10.7 µM (active)
same,Potency,[3],29 nM (active) and 74.2 nM (active)
CN1CCN(c2ccc3nc(-c4c(N)c5c(F)cccc5[nH]c4=O)[nH]c3c2)CC1,outcome,[1],inactive
same,Potency,[2],inactive
same,Potency,[3],1.3 µM (active) and 742 nM (active)
COc1cc2c(NC3CCN(C(C)C)CC3)nc(C3CCCCC3)nc2cc1OCCCN1CCCC1,outcome,[1],inactive
same,Potency,[2],inactive
same,Potency,[6],inactive
same,Potency,[3],9.16 µM (active) and 8.33 µM (active)
COc1cc2c(Oc3ccc(-c4cnc(Nc5ccc(F)cc5)n(C)c4=O)cc3F)ccnc2cc1OCCCN1CCOCC1,outcome,[1],inactive
same,Potency,[2],inactive
same,Potency,[4],inactive
same,Potency,[5],inactive
same,Potency,[3],4.09 µM (active) and 1.48 µM (active)
NC(=O)Nc1cc(-c2cccc(F)c2)sc1C(=O)N[C@H]1CCCNC1,outcome,[1],inactive
same,Potency,[2],inactive
same,Potency,[3],81.7 nM (active) and 74.2 nM (active)
Nc1ncnc2c1c(-c1cccc(OCc3ccccc3)c1)cn2C1CC(CN2CCCC2)C1 (configuration not stated),outcome,[1],inactive
same,Potency,[4],12 µM (active)
same,Potency,[5],16.9 µM (active)
same,Potency,[3],11.8 µM (active)
CN(C1CCc2c(c3ccccc3n2CC(=O)O)C1)S(=O)(=O)c1ccc(F)cc1 (configuration not stated),outcome,[1],inactive
same,Potency,[4],inactive
same,Potency,[5],19 µM (active) and 13.5 µM (active)
same,Potency,[3],inactive
Cc1nc(N)ncc1-c1nc(N2CCOCC2)c2sc(C(C)(C)O)cc2n1,outcome,[1],inactive
same,Potency,[3],81.7 nM (active) and 590 nM (active)
Clc1cccc(-n2nnnc2NCc2ccccc2Oc2ccccn2)c1Cl,Potency,[4],5.35 µM (active)
same,Potency,[5],6.01 µM (active)
CC(C)[C@H](C(=O)Nc1ccc(C(=O)NO)cc1)c1ccccc1,outcome,[1],inactive
same,Potency,[3],inactive
Nc1cc(C(F)(F)F)c(-c2cc(N3CCOCC3)nc(N3CCOCC3)n2)cn1,Potency,[2],inactive
same,Potency,[3],578 nM (active) and 1.18 µM (active)
Cn1cc(-c2ccncc2)c(-c2ccc(OCc3ccc4ccccc4n3)cc2)n1,outcome,[1],inactive
same,Potency,[4],7.56 µM (active)
same,Potency,[5],0.601 µM (active)
same,Potency,[3],12.9 µM (active)
CC(=O)Nc1nc(C)c(-c2ccc(Cl)c(S(=O)(=O)NCCO)c2)s1,outcome,[1],inactive
same,Potency,[3],1.32 µM (active)
Cc1cnc(Nc2ccc(F)cc2Cl)nc1-c1c[nH]c(C(=O)N[C@H](CO)c2cccc(Cl)c2)c1,Potency,[2],inactive
same,Potency,[4],8.49 µM (active)
same,Potency,[5],3.38 µM (active)
same,Potency,[3],2.9 µM (active) and 18.6 µM (active)
CCn1nnc2c(N3CCOCC3)nc(-c3ccc(NC(=O)Nc4ccc(C(=O)N5CCN(C)CC5)cc4)cc3)nc21,outcome,[1],inactive
same,Potency,[3],18.3 nM (active) and 41.7 nM (active)
Cc1cc(C(=O)N2CCN(c3cccc(Cl)c3)CC2)n(-c2ccccc2)n1,Potency,[2],inactive
same,Potency,[3],2.09 µM (active)
C[C@H]1C[C@@H]2[C@@H]([C@@H](O)C[C@@]3(C)[C@H]2CC[C@]3(O)C(=O)CO)[C@@]2(C)C=CC(=O)C=C12,Potency,[2],inactive
CC[C@H]1CN2CCc3cc(OC)c(OC)cc3[C@H]2C[C@@H]1C[C@@H]1NCCc2cc(OC)c(OC)cc21,Potency,[2],inactive
CC1(O)CC(c2nc(-c3ccc4ccc(-c5ccccc5)nc4c3)c3c(N)nccn23)C1 (configuration not stated),outcome,[1],inactive
same,Potency,[5],2.13 µM (active) and 952 nM (active)
same,Potency,[3],12.9 µM (active)
c1ccc2c(CCNc3ccc(Nc4ccncc4)cc3)c[nH]c2c1,outcome,[1],inactive
same,Potency,[4],0.477 µM (active)
same,Potency,[5],2.68 µM (active)
same,Potency,[3],728 nM (active) and 332 nM (active)
Cc1cc(N2CCOCC2)cc2[nH]c(-c3c(NC[C@@H](O)c4cccc(Cl)c4)cc[nH]c3=O)nc12,Potency,[2],inactive
same,Potency,[6],inactive
same,Potency,[3],1.66 µM (active)
O=C(O)CO.[NH2-].[NH2-].[Pt+2],Potency,[2],inactive
CS(=O)(=O)c1ccc(-c2cnc(N)c(C(=O)Nc3ccccc3)n2)cc1,outcome,[1],inactive
same,Potency,[4],inactive
same,Potency,[5],12 µM (active)
same,Potency,[3],2.63 µM (active)
COC(=O)[C@]12CCC(C)(C)C[C@@H]1[C@@H]1C(=O)C=C3[C@@]4(C)C=C(C#N)C(=O)C(C)(C)[C@@H]4CC[C@@]3(C)[C@]1(C)CC2,Potency,[2],inactive
O=C(CCCCCCNC(=O)c1cnc(N(c2ccccc2)c2ccccc2)nc1)NO,outcome,[1],inactive
same,Potency,[3],728 nM (active) and 2.95 µM (active)
O=C(Nc1nc2cccc(-c3ccc(CN4CCS(=O)(=O)CC4)cc3)n2n1)C1CC1,Potency,[2],inactive
same,Potency,[4],inactive
same,Potency,[5],inactive
same,Potency,[3],14.5 µM (active) and 14.8 µM (active)
CCCCOc1c(C(=O)c2c(F)cc(C)cc2F)cnc2n[nH]cc12,outcome,[1],inactive
same,Potency,[4],inactive
same,Potency,[3],0.817 µM (active)
Cc1cc(Nc2cc(N3CCN(C)CC3)nc(C=Cc3ccccc3)n2)n[nH]1,Potency,[2],inactive
Cc1ccc(S(=O)(=O)Nc2cc(Cl)ccc2C(=O)Nc2nc(-c3ccccc3)cs2)cc1,outcome,[1],inactive
same,Potency,[3],inactive
CS(=O)(=O)N1CCN(Cc2cc3nc(-c4cccc5[nH]ncc45)nc(N4CCOCC4)c3s2)CC1,Potency,[2],inactive
COc1cc(OC2CCN(C)CC2)ccc1Nc1ncc2c(n1)n(C1CCCC1)c(=O)n2C,Potency,[2],inactive
same,Potency,[3],5.25 µM (active)
Nc1ccn([C@@H]2CS[C@H](CO)O2)c(=O)n1,Potency,[2],inactive
same,Potency,[4],inactive
same,Potency,[5],inactive
same,Potency,[3],inactive
O=C(Nc1cc(C(F)(F)F)cc(C(F)(F)F)c1)c1cc(Cl)ccc1O,outcome,[1],inactive
same,Potency,[3],3.25 µM (active) and 2.63 µM (active)
CC(C)(C)OC(=O)Nc1ccc(-c2cc(C(=O)NCCCCCCC(=O)NO)no2)cc1,Potency,[2],inactive
same,Potency,[3],1.48 µM (active)
COc1cc2ncn(-c3cc(OCc4ccccc4C(F)(F)F)c(C(N)=O)s3)c2cc1OC,outcome,[1],inactive
same,Potency,[3],562 nM (active) and 1.05 µM (active)
Cn1cncc1[C@@](N)(c1ccc(Cl)cc1)c1ccc2c(c1)c(-c1cccc(Cl)c1)cc(=O)n2C,Potency,[4],16.9 µM (active)
same,Potency,[5],0.169 µM (active)
same,Potency,[3],inactive
O=C(C=Cc1cccc(S(=O)(=O)Nc2ccccc2)c1)NO,Potency,[2],inactive
CN(C)c1nc(Cc2ccc(NC(=O)c3ccc4ccccc4c3)cc2)nc(Cl)c1CC(=O)O,Potency,[4],inactive
same,Potency,[3],inactive
Nc1ccccc1NC(=O)c1ccc(CNC(=O)OCc2cccnc2)cc1,Potency,[2],inactive
same,Potency,[3],578 nM (active) and 742 nM (active)

# From PubChem BioAssay (NCATS)
